# The supplement of paper PMC11172423
# A number with no mark means an inactive call.
# Legend:
# [1] = test system: Falciformispora senegalensis CBS197.79; test: growth relative to untreated control; higher = less inhibition, active = 20 or less
# How it was run: (§1)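 Hyphal fragments of M. mycetomatis MM55 or F. senegalensis CBS197.79 were suspended in colourless RPMI 1640 with L-glutamine and MOPS at 68–72% transmission at 660 nm. They were exposed in 96-well plates to compound at 100 or 25 µM for 7 days at 37 °C. Viability was read with MTS (2 h, 490 nm) or resazurin (600 nm). Growth is metabolic activity relative to the untreated growth control, both corrected with a medium-plus-dye blank.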
# [2] = test system: Madurella mycetomatis MM55; test: as above
# How it was run: as §1
Compound,growth ([1]; 25 µM),growth ([1]; 100 µM),growth ([2]; 25 µM),growth ([2]; 100 µM)
COc1cc(OC)c2c(O)nc(-c3cc(C)c(OCCO)c(C)c3)nc2c1,103%,97.6%,103%,72.7%
COc1ccc2cc1Oc1ccc(cc1)C[C@H]1c3cc(c(OC)cc3CCN1C)Oc1c(OC)c(OC)cc3c1[C@H](C2)N(C)CC3,33.4%,20.6%,3.29% (active),3.62% (active)
CN(c1ncc2nc(Nc3cc(Cl)cc(C(F)(F)F)c3)n(C3CCNCC3)c2n1)C1CC1,90.9%,12.3% (active),54.8%,5.99% (active)
Cc1cccnc1-c1noc(-c2ccccc2)n1,99.3%,98%,49.2%,87.4%
O=S(=O)(NCC1(O)CCOc2ccccc21)c1ccccc1F (stereo unspecified),85.9%,113%,101%,102%
CN1CCC(Oc2nc(Nc3ccccc3)nc3[nH]cc(-c4cnn(C)c4)c23)CC1,89%,79%,78.3%,17.9% (active)
Nc1nc(S)c2[nH]cnc2n1,106%,103%,71.8%,92.8%
O=C(c1ccc(Nc2nccc(-c3cc(Cl)cc(C(F)(F)F)c3)n2)cc1)N1CC(O)C1,88.9%,93.2%,110%,85.6%
CCN(CCO)CCCC(C)Nc1ccnc2cc(Cl)ccc12 (stereo unspecified),109%,105%,85.1%,78.2%
Cc1ccc(-c2ccc(C3(CN)CCOCC3)cc2)cn1,59%,25.4%,41.4%,6.97% (active)
O=C(NCCN1CCCCC1)c1cncc(-c2ccc(Cl)c(Cl)c2)c1,95.7%,30.1%,52.1%,5.8% (active)
CC[C@H](C)[C@H]1O[C@]2(CC[C@@H]1C)C[C@@H]1C[C@@H](C/C=C(\C)[C@@H](O[C@H]3C[C@H](OC)[C@@H](O[C@H]4C[C@H](OC)[C@@H](O)[C@H](C)O4)[C@H](C)O3)[C@@H](C)/C=C/C=C3\CO[C@@H]4[C@H](O)C(C)=C[C@@H](C(=O)O1)[C@]34O)O2 [listing 1 of 2 here],93.9%,106%,73.2%,83.5%
CC[C@H](C)[C@H]1O[C@]2(C=C[C@@H]1C)C[C@@H]1C[C@@H](C/C=C(\C)[C@@H](O[C@H]3C[C@H](OC)[C@@H](O[C@H]4C[C@H](OC)[C@H](NC(C)=O)[C@H](C)O4)[C@H](C)O3)[C@@H](C)/C=C/C=C3\CO[C@@H]4[C@H](O)C(C)=C[C@@H](C(=O)O1)[C@]34O)O2,101%,91.4%,74.9%,116%
Nc1nc(C2CC2)cn1CC(O)c1ccc(Cl)cc1Cl (stereo unspecified),86%,73.7%,83.6%,83.2%
CC(C)Nc1ncc2nc(Nc3cc(Cl)cc(C(F)(F)F)c3)n(C3CCNCC3)c2n1,90.2%,69.2%,118%,4.67% (active)
CN(C)CCOc1ccc(/C(=C(/CCCl)c2ccccc2)c2ccccc2)cc1,0% (active),0% (active),7.23% (active),6.66% (active)
c1cc(-c2n[nH]c3ccc(-c4n[nH]c(C5CCCN5)n4)cc23)ccc1CNC1CC1 (stereo unspecified),88.8%,84.8%,70.2%,31.7%
Cc1cccc2c1N(C(=O)c1cc(Br)nn1-c1ncccc1Cl)CN(C(C)C)C2=O,94%,93.3%,91.9%,153%
COc1ccc(-n2nc(C(N)=O)c3c2C(=O)N(c2ccc(N4CCCCC4=O)cc2)CC3)cc1,104%,91.6%,111%,84.1%
CN(C)CCn1cnc2sc3c(c2c1=O)CCC(NCc1cccc(Cl)c1)C3 (stereo unspecified),94.3%,21%,36.1%,5.28% (active)
Cc1cccc(-c2noc(-c3ccccc3)n2)c1,86.3%,99.4%,90.6%,68.5%
Cc1cc(Nc2cc(N)ncn2)c(=O)n2c1C(=O)NC21CCCCC1,111%,107%,85.9%,84.7%

Compound,growth ([1]; 25 µM),growth ([1]; 100 µM),growth ([2]; 25 µM),growth ([2]; 100 µM)
CC(C)c1nc(CN(C)C(=O)N[C@H](C(=O)N[C@@H](Cc2ccccc2)C[C@H](O)[C@H](Cc2ccccc2)NC(=O)OCc2cncs2)C(C)C)cs1,101%,104%,74.1%,82.2%
O=C(Nc1ncc([N+](=O)[O-])s1)c1ccccc1O,95.8%,100%,72.6%,91.8%
Cc1cnc2nc(NC3COc4ccc(F)cc43)nc(NC3CCC4(CCCC4)CC3)c2c1 (stereo unspecified),85.8%,95%,73.6%,38.8%
CCCCN(CCCC)CCC(O)c1cc2c(Cl)cc(Cl)cc2c2cc(C(F)(F)F)ccc12 (stereo unspecified),98.2%,106%,75.6%,77.3%
Cc1ccc(-c2cc(C(F)(F)F)nn2-c2ccc(S(N)(=O)=O)cc2)cc1,102%,9.81% (active),98%,6.13% (active)
COc1ccc(CCN(Cc2cccs2)C(=O)c2cc3sccc3n2C)cc1OC,97.9%,113%,5.66% (active),31.3%
Cn1cnc2c(F)c(Nc3ccc(Br)cc3Cl)c(C(=O)NOCCO)cc21,96.9%,103%,110%,86.3%
Cn1cc(CN2CCc3c(c(C(=O)NCc4nccs4)nn3Cc3ccccc3)C2)c2ccccc21,89.7%,101%,88.4%,32.5%
COc1ccc2c(O[C@@H]3C[C@H]4C(=O)N[C@]5(C(=O)NS(=O)(=O)C6CC6)C[C@H]5/C=C\CCCCN(C)C(=O)[C@@H]4C3)cc(-c3nc(C(C)C)cs3)nc2c1C,103%,100%,87.1%,74.8%
CNC(=O)c1cc(Oc2ccc(NC(=O)Nc3ccc(Cl)c(C(F)(F)F)c3)c(F)c2)ccn1,109%,101%,69.9%,74.4%
CC(N)CCn1c(Nc2cc(Cl)cc(C(F)(F)F)c2)nc2cnc(NC3CCCC3)nc21 (stereo unspecified),10.9% (active),17.2% (active),11.2% (active),7.25% (active)
Cc1ccc(NC(=O)c2ccc(CN3CCN(C)CC3)cc2)cc1Nc1nccc(-c2cccnc2)n1,95.1%,103%,86%,70.7%
CCN1CCN(Cc2ccc(-c3cc4c(N[C@H](C)c5ccccc5)[nH]cnc-4n3)cc2)CC1,78.1%,49.3%,97.8%,46.8%
FC(F)(F)c1ccc(CNc2ccc(Cc3c[nH]c4ncc(Cl)cc34)cn2)cn1,95.7%,106%,93.1%,95.5%
CC[C@H](NC(=O)c1cc2c(F)cccc2[nH]1)c1ccccc1,77.9%,99%,8.07% (active),5.18% (active)
CC[C@H](C)[C@H]1O[C@]2(CC[C@@H]1C)C[C@@H]1C[C@@H](C/C=C(\C)[C@@H](O[C@H]3C[C@H](OC)[C@@H](O[C@H]4C[C@H](OC)[C@@H](O)[C@H](C)O4)[C@H](C)O3)[C@@H](C)/C=C/C=C3\CO[C@@H]4[C@H](O)C(C)=C[C@@H](C(=O)O1)[C@]34O)O2 [listing 2 of 2 here],90.2%,91.2%,95.8%,112%
O=c1[nH]ccc2nc(N[C@@H]3CCNC3)nc(Nc3ccc4c(c3)S(=O)(=O)CC4)c12,90.7%,113%,62.9%,104%
O=C(Nc1ncccc1O)c1ccc(N2CCOCC2)nc1,90%,81.4%,92.8%,95.8%
Cc1c[nH]c(-c2cccc(C(=O)NC3CCC(CCN4CCc5ccc(C#N)cc5CC4)CC3)c2)n1 (stereo unspecified),74.1%,92.9%,38.2%,88.4%
O=C(NC1CCNCC1)c1ccc(Nc2nccc(-c3ccc(Cl)cc3)n2)cc1,98%,10% (active),37.4%,6.07% (active)
CCOc1cc(C(C)(C)C)ccc1C1=N[C@@](C)(c2ccc(Cl)cc2)[C@@](C)(c2ccc(Cl)cc2)N1C(=O)N1CCN(CCCS(C)(=O)=O)CC1,99.6%,101%,86.9%,99.8%
Cn1ccnc1SCC(=O)Nc1ccc(C(=O)Nc2ncccc2O)cc1,87.2%,79.4%,102%,64.9%
